Potency, outcome and activation data for 13 molecules are collected here from PubChem BioAssay (Tox21).

Several values for one entry are separate records, joined by “and”; a condition that tells them apart may be missing. Equal entries are not always repeated. The source holds several records for some structures; these can differ, active in one and inactive in another. Activity calls are given as the source filed them. Unless noted, calls follow the shape of the dose curve; as a rule, active = well fitted curve in the direction sought with a large enough effect in the repeat runs; inconclusive = weak or mixed curves; inactive = no such curve, though single readings can be large; an effect the other way counts as inactive or inconclusive.

A short description of assay [1]: qHTS assay to identify small molecule antagonists of the estrogen receptor alpha (ER-alpha) signaling pathway - cell viability counter screen (AID 743074; calls by dose curve;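 also: HEK293 cells carrying ER-alpha-UAS-bla reporter stimulated with 17beta-estradiol; nearly all actives have a fitted effect of over 45% in size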).
A short description of assay [2]: qHTS assay to identify small molecule antagonists of the estrogen receptor alpha (ER-alpha) signaling pathway using the BG1 cell line - cell viability counter screen (AID 743081).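 Also: compound given together with 17beta-estradiol as the ER stimulus; nearly all actives have a fitted effect of over 45% in size.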
For a further assay, the target named is Aromatase (Homo sapiens) (UniProt P11511). Kind of assay: qHTS assay to identify aromatase inhibitors (AID 743083). Also: nearly all actives have a fitted effect of over 55% in size. Also: potency is read from the fitted curve at half-maximal effect.
Chain of Aromatase (Homo sapiens) (P11511 whole entry, looked up): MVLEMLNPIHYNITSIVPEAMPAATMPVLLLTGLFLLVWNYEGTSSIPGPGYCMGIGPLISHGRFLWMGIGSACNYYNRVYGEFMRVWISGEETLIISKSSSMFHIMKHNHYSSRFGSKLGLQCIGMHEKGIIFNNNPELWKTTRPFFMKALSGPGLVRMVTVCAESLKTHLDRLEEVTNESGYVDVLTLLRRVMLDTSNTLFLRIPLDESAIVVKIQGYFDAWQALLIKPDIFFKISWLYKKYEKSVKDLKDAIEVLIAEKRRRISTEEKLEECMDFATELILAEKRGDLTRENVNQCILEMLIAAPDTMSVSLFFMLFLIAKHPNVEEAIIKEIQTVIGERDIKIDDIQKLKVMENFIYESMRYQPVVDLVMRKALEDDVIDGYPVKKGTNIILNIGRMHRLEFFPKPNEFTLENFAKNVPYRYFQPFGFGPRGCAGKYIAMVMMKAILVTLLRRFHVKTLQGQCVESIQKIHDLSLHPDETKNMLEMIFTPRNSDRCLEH
Assay [3] in a line: qHTS assay to identify aromatase inhibitors - cell viability counter screen (AID 743084).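 Also: cells stimulated with testosterone during compound exposure; nearly all actives have a fitted effect of over 55% in size.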
Assay [4] is described as follows: qHTS assay to identify small molecule that activate the aryl hydrocarbon receptor (AhR) signaling pathway - cell viability counter screen (AID 743086).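 Also: HepG2 liver cells carrying the AhR DRE luciferase reporter; nearly all actives have a fitted effect of over 45% in size.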 The essentials:
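HepG2-AhR-luc (HG2L7.5c1) cells, 4000/well, treated 24 h at 37 C with compound; viability measured as CellTiter-Fluor fluorescence after 30 min in the same wells as the luciferase read.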
A general note: qHTS replaces the single test concentration by a dilution series.

Assay [5] deals with Peroxisome proliferator-activated receptor gamma (Homo sapiens) (UniProt P37231). Kind of assay: qHTS assay to identify small molecule agonists of the peroxisome proliferator-activated receptor gamma (PPARg) signaling pathway (AID 743094; active = well fitted activation curve with a large enough effect in the signal ratio in the repeat runs, not every such curve was filed as active; inconclusive = weak or mixed curves, or effect the other way; inactive = no such curve, though single readings can be large or run the other way; the % refers to the signal ratio). In short, it runs like this: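 Cell-based bla reporter, HEK293H background, PPARg-driven UAS. Pre-incubation 5 h, 37C, 5% CO2. Compound 17 h, 37C. Substrate 1 h RT; fluorescence.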
Chain of Peroxisome proliferator-activated receptor gamma (Homo sapiens) (P37231 whole entry, looked up): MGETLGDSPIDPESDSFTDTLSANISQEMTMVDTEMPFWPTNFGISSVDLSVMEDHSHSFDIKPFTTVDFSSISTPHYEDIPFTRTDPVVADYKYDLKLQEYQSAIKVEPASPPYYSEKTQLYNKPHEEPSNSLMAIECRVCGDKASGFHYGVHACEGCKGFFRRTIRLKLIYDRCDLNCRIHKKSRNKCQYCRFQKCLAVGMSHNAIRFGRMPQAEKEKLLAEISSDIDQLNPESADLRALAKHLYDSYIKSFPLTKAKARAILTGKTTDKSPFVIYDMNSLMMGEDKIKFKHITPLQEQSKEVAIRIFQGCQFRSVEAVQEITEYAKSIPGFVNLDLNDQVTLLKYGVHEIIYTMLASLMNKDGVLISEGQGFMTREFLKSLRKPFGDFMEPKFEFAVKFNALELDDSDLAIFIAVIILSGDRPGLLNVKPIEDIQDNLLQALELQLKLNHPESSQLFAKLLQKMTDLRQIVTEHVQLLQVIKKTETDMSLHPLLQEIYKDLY

Assay [6] can be described thus: qHTS assay to identify small molecule antagonists of the peroxisome proliferator-activated receptor gamma (PPARg) signaling pathway - cell viability counter screen (AID 743194). Also: nearly all actives have a fitted effect of over 55% in size. In short, it runs like this: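 Cytotoxicity counter screen in PPARg-bla HEK293H cells, same wells as reporter assay. Compounds plus 50 nM rosiglitazone (final) for 17 h at 37 C, then viability read by CellTiter-Glo luminescence.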

The nature of assay [7]: qHTS assay for small molecule agonists of the antioxidant response element (ARE) signaling pathway (AID 743202; active = well fitted activation curve with a large enough effect in the signal ratio in the repeat runs, not every such curve was filed as active; inconclusive = weak or mixed curves, or effect the other way; inactive = no such curve, though single readings can be large or run the other way; the % refers to the signal ratio; also: potency is read from the fitted curve at half-maximal effect). The essentials: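 HepG2 ARE-bla reporter line, 2,000 cells/well; 5 h preincubation 37 C/5% CO2; compound (DMSO) 16 h 37 C; B/G FRET substrate 2 h RT; fluorescence intensity.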
Assay [8] can be described thus: qHTS assay for small molecule agonists of the antioxidant response element (ARE) signaling pathway - cell viability counter screen (AID 743203; calls by dose curve; also: nearly all actives have a fitted effect of over 55% in size). In short, it runs like this: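 Measured in the same wells as the beta-lactamase ARE reporter, this read-out is CellTiter-Glo luminescence from HepG2 ARE-bla cells given compounds for 16 hrs.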
Assay [9] in a line: qHTS assay for small molecule activators of the heat shock response signaling pathway - cell viability counter screen (AID 743209). Also: nearly all actives have a fitted effect of over 50% in size. The essentials: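 Same-well multiplex: after 2.5 h room-temperature incubation with LiveBLAzer B/G substrate and fluorescence reading, CellTiter-Glo reagent was added to HSE-bla HeLa cells that had received compound for 5 h at 37 C; luminescence read after 30 min.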

Assay [10] in a line: qHTS assay for small molecule activators of the heat shock response signaling pathway (AID 743210; active = well fitted activation curve with a large enough effect in the signal ratio in the repeat runs, with a control signal flat, not every such curve was filed as active; inconclusive = weak or mixed curves; the % refers to the signal ratio;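 also: HeLa cells with beta-lactamase reporter driven by heat shock elements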). In short, it runs like this:
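Beta-lactamase reporter read-out: FRET substrate fluorescence after 2.5 h at RT, following 5 h compound treatment at 37 C of HeLa cells carrying HSE-driven bla reporter; quantitative HTS format.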

The subject of assay [11] is thyroid hormone receptor (rat, GH3 cells). Kind of assay: qHTS assay to identify small molecule agonists of the thyroid receptor (TR) signaling pathway (AID 743066; calls by dose curve).
Assay [12] has as its target Estrogen receptor (Homo sapiens) (UniProt P03372). Kind of assay: qHTS assay to identify small molecule agonists of the estrogen receptor alpha (ER-alpha) signaling pathway (AID 743075; calls by dose curve;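 also: HEK293 GripTite cells with ER-alpha and UAS-driven beta-lactamase reporter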; also: potency is read from the fitted curve at half-maximal effect).
Assay [13] has the same target. Kind of assay: qHTS assay to identify small molecule agonists of the estrogen receptor alpha (ER-alpha) signaling pathway using the BG1 cell line (AID 743079). Also: nearly all actives have a fitted effect of over 20% in size. Also: potency is read from the fitted curve at half-maximal effect. To be noted: BG1Luc4E2 cells, ERE-luciferase agonist, 22 h; activation: at 70.3 µM (top of the series).
The nature of assay [14]: qHTS assay to identify small molecule antagonists of the estrogen receptor alpha (ER-alpha) signaling pathway using the BG1 cell line (AID 743080; calls by dose curve;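 also: BG1 cells stimulated with 17beta-estradiol alongside compound; nearly all actives have a fitted effect of over 25% in size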). In short, it runs like this:
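Quantitative HTS on the Tox21 10K library: BG1 cells with endogenous ER-alpha and ERE-luciferase reporter, 17beta-estradiol stimulation, 21.5 h compound exposure, luminescence endpoint with parallel fluorescence cytotoxicity counter-read.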

The target in assay [15] is Aryl hydrocarbon receptor (Homo sapiens) (UniProt P35869). Kind of assay: qHTS assay to identify small molecule that activate the aryl hydrocarbon receptor (AhR) signaling pathway (AID 743085). Also: nearly all actives have a fitted effect of over 15% in size. Also: potency is read from the fitted curve at half-maximal effect.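 As to activation: HG2L7.5c1 human HepG2 liver cells with stably integrated DRE-driven firefly reporter.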 The essentials:
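AhR agonist activity is inferred from enhanced light output of a DRE-controlled firefly luciferase reporter in HepG2 cells, measured with ONE-Glo following 24 h treatment at 37C.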

Assay [16] concerns the target Peroxisome proliferator-activated receptor gamma (Homo sapiens) (UniProt P37231). Kind of assay: qHTS assay to identify small molecule antagonists of the peroxisome proliferator-activated receptor gamma (PPARg) signaling pathway (AID 743191; calls by dose curve; also: nearly all actives have a fitted effect of over 30% in size; also: potency is read from the fitted curve at half-maximal effect). The essentials: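 GeneBLAzer PPARg UAS-bla HEK293H cells, 5 h post-plating, exposed to compounds 17 h at 37C. LiveBLAzer B/G FRET substrate added for 1 h at room temperature; beta-lactamase reporter read by fluorescence intensity.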

Assay [17] has as its target Estrogen receptor (Homo sapiens) (UniProt P03372). Kind of assay: qHTS assay to identify small molecule antagonists of the estrogen receptor alpha (ER-alpha) signaling pathway (AID 743069; active = well fitted curve in the direction sought with a large enough effect in the signal ratio in the repeat runs, not every such curve was filed as active; inconclusive = weak or mixed curves, or effect the other way; inactive = no such curve, though single readings can be large or run the other way; the % refers to the signal ratio). In short, it runs like this: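 Beta-lactamase FRET fluorescence is read after 2 hr at room temperature with LiveBLAzer B/G substrate. Before that, ER-alpha-bla HEK293 cells sit 4 hr after plating, then receive compound plus 17beta-estradiol and incubate 18 hr at 37C.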
% is scaled to controls: 0 for no effect and ±100 for the full control effect.

Chain of Estrogen receptor (Homo sapiens) (P03372 whole entry, looked up): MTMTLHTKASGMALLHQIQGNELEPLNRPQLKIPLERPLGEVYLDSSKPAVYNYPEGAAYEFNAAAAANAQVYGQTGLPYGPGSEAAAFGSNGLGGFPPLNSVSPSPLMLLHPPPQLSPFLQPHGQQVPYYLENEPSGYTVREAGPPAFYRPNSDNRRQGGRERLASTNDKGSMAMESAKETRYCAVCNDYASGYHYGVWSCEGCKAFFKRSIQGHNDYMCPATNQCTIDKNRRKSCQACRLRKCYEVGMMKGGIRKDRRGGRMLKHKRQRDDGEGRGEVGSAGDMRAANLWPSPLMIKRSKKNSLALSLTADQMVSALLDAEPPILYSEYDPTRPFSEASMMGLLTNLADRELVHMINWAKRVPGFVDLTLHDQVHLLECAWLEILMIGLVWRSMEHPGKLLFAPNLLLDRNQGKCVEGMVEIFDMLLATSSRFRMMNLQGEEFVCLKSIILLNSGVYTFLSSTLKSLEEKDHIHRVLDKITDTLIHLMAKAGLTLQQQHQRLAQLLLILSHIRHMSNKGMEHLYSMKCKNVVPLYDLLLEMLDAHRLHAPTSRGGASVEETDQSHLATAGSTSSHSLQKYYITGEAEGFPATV
Chain of Aryl hydrocarbon receptor (Homo sapiens) (P35869 whole entry, looked up): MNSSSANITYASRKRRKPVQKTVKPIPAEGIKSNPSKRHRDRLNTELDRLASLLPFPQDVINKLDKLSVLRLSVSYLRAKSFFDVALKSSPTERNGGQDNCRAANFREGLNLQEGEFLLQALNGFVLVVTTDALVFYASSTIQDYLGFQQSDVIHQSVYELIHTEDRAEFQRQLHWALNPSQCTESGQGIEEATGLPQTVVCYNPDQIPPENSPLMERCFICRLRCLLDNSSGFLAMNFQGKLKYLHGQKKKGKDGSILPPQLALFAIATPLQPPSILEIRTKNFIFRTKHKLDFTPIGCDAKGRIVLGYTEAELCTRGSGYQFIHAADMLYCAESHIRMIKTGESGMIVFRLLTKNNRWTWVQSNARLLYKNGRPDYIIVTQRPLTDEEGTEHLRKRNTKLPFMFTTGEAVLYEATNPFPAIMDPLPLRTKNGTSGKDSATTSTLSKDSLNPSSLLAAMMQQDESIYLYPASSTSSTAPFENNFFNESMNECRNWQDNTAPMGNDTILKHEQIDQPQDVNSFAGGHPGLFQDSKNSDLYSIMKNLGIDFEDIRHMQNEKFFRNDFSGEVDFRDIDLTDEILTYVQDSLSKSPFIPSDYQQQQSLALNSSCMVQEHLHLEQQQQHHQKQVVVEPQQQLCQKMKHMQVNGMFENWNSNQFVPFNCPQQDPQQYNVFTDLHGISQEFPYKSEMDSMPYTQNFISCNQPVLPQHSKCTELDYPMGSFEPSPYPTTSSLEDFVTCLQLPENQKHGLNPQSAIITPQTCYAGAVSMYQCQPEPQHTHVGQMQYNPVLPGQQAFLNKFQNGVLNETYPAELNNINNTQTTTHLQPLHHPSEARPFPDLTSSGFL

For `CC(=O)OCC(=O)NCCCOc1cccc(CN2CCCCC2)c1`, the Potency result (in assay [1]; in assay [2]; in the assay with Aromatase (Homo sapiens); in assay [3]; in [4]; in [5]) was “inactive” each time. The Potency result in [6], in [7], in assay [8], in assay [9] and in assay [10] was “inactive” each time.
For the molecule `CCCCN(CCCC)C(C(N)=O)c1ccc(OC)cc1` (stereo not given), the Potency entry in assay [6], in assay [7], in [9] and in assay [10] was “inactive” each time.
On to `C/C=C(/C(=C/C)c1ccc(O)cc1)c1ccc(O)cc1`, for which, in assay [11], the result was inactive. The Potency result (in assay [1]; in assay [14]; in assay [2]; in the assay with Aromatase (Homo sapiens); in [3]; in [15]) was “inactive” in each case. For the same molecule, the Potency result in assay [5], in assay [8] and in [9] was “inactive” each time. The Potency in assay [12] was 0.6 nM [inconclusive] (active); in assay [13], 0.3 nM (active); in assay [16], 29.8 µM (active); in assay [7], 15 µM (active).
Turning to `Cc1cc(O)ccc1O`, the result in [11] was inactive. The Potency result in assay [1], in assay [2], in assay [4], in [6], in assay [8] and in [9] was “inactive” each time. Besides, in assay [10], the Potency result was “inactive”. Further, the Potency in assay [15] was 61.8 µM (active).
As to `CN1CCCN=C1COC(=O)C(O)(c1ccccc1)C1CCCCC1` (stereo not given), the result in assay [11] was inactive. Further, the Potency entry (in assay [17]; in assay [12]; in assay [13]; in assay [14]; in [2]; in the assay with Aromatase (Homo sapiens)) was “inactive” throughout. Moreover, the Potency result in assay [3], in [15], in [4], in assay [5], in assay [16] and in assay [7] was “inactive” each time. Besides, the Potency result in [8], in [9] and in assay [10] was “inactive” in each case.
Regarding `CC(C)=CCC/C(C)=C/CC/C(C)=C/C(=O)OCC(=O)[C@@]1(O)CC[C@H]2[C@@H]3CCC4=CC(=O)C=C[C@]4(C)[C@H]3[C@@H](O)C[C@@]21C`, the Potency entry in [9] is “inactive”.
As for `CCCCOc1ccc(OCCCN2CCOCC2)cc1`, the molecule was called inactive in [11]. The Potency result in [17], in [1], in assay [12], in assay [13], in assay [14] and in assay [2] was “inactive” throughout. The Potency result (in the assay with Aromatase (Homo sapiens); in assay [3]; in [15]; in [4]; in assay [5]; in assay [16]) was “inactive” in each case. Moreover, the Potency entry in [6], in [8], in assay [9] and in [10] was “inactive” in each case.
As for `CN(C)CCN1C(=O)c2ccccc2N(C)c2ccccc21`, in [11], the molecule was classed as inactive. The Potency entry (in [17]; in [1]; in assay [12]; in [13]; in assay [2]; with Aromatase (Homo sapiens)) was “inactive” throughout. The Potency entry in [3], in [15], in assay [4], in assay [5], in assay [16] and in [6] was “inactive” throughout. For the same molecule, the Potency entry in assay [7], in [8], in assay [9] and in assay [10] was “inactive” throughout.
For the molecule `C[C@]12CC[C@@H]3c4ccc(O)cc4CC[C@H]3[C@@H]1CC[C@@H]2OC(=O)CCC1CCCC1`, the outcome in assay [11] was inactive. In addition, the Potency result in assay [1], in assay [14], in [2], in assay [3], in [15] and in assay [4] was “inactive” throughout. The Potency entry in assay [5], in [16], in assay [7] and in [8] was “inactive” throughout. The Potency in assay [12] was 1.2 nM [inconclusive] (active) and 0.5 nM [inconclusive] (active); with Aromatase (Homo sapiens), “inactive and 61.1 µM (active)”. Moreover, in assay [13], the activation is 60.2% (active) and 48.5% (active) and 30.3% (active).
Regarding `CS(=O)(=O)c1ccc(-c2cn3ccccc3n2)cc1`, the Potency result in assay [6] and in assay [7] was “inactive” in each case.
Take `COc1ccc(OC(=O)N(CC(=O)O)Cc2ccc(OCCc3nc(-c4ccccc4)oc3C)cc2)cc1`: the Potency result in [6], in [8], in assay [9] and in [10] was “inactive” each time.
Regarding `CC(C)(C)CC(=O)OCC(=O)[C@@]1(O)CC[C@H]2[C@@H]3CCC4=CC(=O)C=C[C@]4(C)[C@H]3[C@@H](O)C[C@@]21C`, the Potency result in [6], in assay [7], in assay [8] and in [9] was “inactive” throughout.
Regarding `C=CCc1ccccc1OCC(O)CNC(C)C` (stereo not given), the result in [11] was inactive. Besides, the Potency result (in [1]; in assay [2]; in the assay with Aromatase (Homo sapiens); in [3]; in assay [15]; in assay [4]) was “inactive” each time. The Potency result in [5], in assay [6], in [8], in [9] and in assay [10] was “inactive” each time.
